For nine molecules, growth results are on record in PubChem BioAssay (NCI).

Common to all, as to experiment: NCI-60 one-dose screen, 48 h (100 = growth as untreated, 0 = no growth, -100 = all killed)
What all share (settings): 10 µM

For test [1], the system named is RPMI-8226 leukemia.
Test [2] deals with OVCAR-8 ovarian.
For test [3], the system named is OVCAR-5 ovarian.
Test [4] relates to OVCAR-4 ovarian.
The test system of test [5] is SK-OV-3 ovarian.
Test [6] has as its system IGROV1 ovarian.
In test [7] the test system is OVCAR-3 ovarian.
The test system of test [8] is HS 578T breast.
For test [9], the system named is NCI/ADR-RES ovarian.
Test [10] deals with T-47D breast.
The subject of test [11] is BT-549 breast.
The subject of test [12] is MDA-MB-435 melanoma.
Test [13] concerns SW-620 colon.
Test [14] deals with MCF7 breast.
The subject of test [15] is HCT-116 colon.
Test [16] relates to HCC-2998 colon.
Test [17] concerns KM12 colon.

Compounds without any hit were thinned out: in the full panel of roughly 83,000, 20% have a hit.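 The test compound was applied at a single concentration to cells in 96-well plates for 48 hours, and percent growth was recorded.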 Values without a mark were called inactive. Activity calls are given as the source filed them. The calls were made as follows: active = growth percent below 10; inactive = the rest.

For `CSc1nc(=O)n(Cc2ccc(F)cc2)c(=O)n1Cc1ccc(C)cc1`, the growth in test [1] is 99.2%; in test [2] it was 97.6%; in test [3] it was 102%; in [4], 98.4%; in test [5], 98.7%; in test [6], 107%. The growth in test [7] was 101%; in test [8] it was 109%; in [9], 86.6%; in test [10], 87%; in [11] it was 103%; in test [12] it was 117%. Besides, the growth in test [13] was 115%; in test [14], 91.1%; in [15], 97.5%; in test [16], 95.5%; in [17], 96.4%.
For the molecule `CC(=O)c1nc2ccccc2n1CCNC(N)=O`, the growth in test [1] is 32%; in test [2] it was 85.1%; in test [3] it was 97.5%; in test [4], 93.1%; in test [5] it was 91.5%; in test [6] it was 88.9%. Further, the growth in [7] is 82.7%; in [8], 68.9%; in [9], 101%; in [10], 67.8%; in test [11] it was 74.4%; in [12], -13.7% (active). The growth was 57.6% in [13]; 52.4% in test [14]; 37.2% in [15]; 95.8% in [16]; 66.4% in [17].
Regarding `COC(=O)C1(C)Cc2cc(OC(C)=O)c(OC(C)=O)cc2N1` (stereo not drawn), the growth in test [1] is 23.6%; in [2], 85.2%; in [3], 118%; in test [4], 57.8%; in test [5], 98.4%; in [6], 27.1%. Further, the growth in test [7] was 67.2%; in test [8] it was 88.7%; in [9], 80.6%; in [10], 42.6%; in test [11] it was 98.8%; in [12] it was 73.9%. For the same molecule, the growth in [13] is 58.6%; in test [14] it was 51.7%; in test [15], 35.1%; in test [16], 112%; in [17], 85.9%.
Consider `O=C1/C(=C/c2ccc([N+](=O)[O-])s2)Oc2ccccc21`, for which the growth in [1] is 0.673% (active); in test [2], 2.43% (active); in test [3], -56.7% (active); in test [4], -86.7% (active); in test [5] it was 12.3%; in test [6] it was -72.5% (active). For the same molecule, the growth in [7] is -60.8% (active); in [8] it was 25.7%; in test [9], 12.3%; in [10] it was 2.78% (active); in test [11], -83.2% (active); in test [12] it was -58.1% (active). Also, the growth in test [13] was -61.3% (active); in test [14] it was 1.53% (active); in test [15] it was -45.4% (active); in [16] it was -71.4% (active); in test [17] it was -58.9% (active).
In the case of `COc1ccc(-c2nc3ncccn3c2-c2nnc(-c3ccsc3C)o2)cc1`, the growth in test [1] was 86.9%; in [2], 25.2%; in test [3], 102%; in test [4], 25.7%; in test [5] it was 54.4%; in [6], 94.7%. Moreover, the growth was 55.4% in test [7]; 56.4% in [8]; 61.1% in [9]; 92.1% in test [10]; 63.6% in test [11]; 94.6% in [12]. Moreover, the growth in [13] is 94.6%; in test [14] it was 77.1%; in test [15] it was 88.9%; in test [16], 102%; in test [17] it was 98.6%.
On to `COc1ccc(C2=Nc3c(C)nn(-c4ccccc4)c3NC(c3ccc(Oc4ccnc5cc(Cl)ccc45)c(OC)c3)C2)cc1` (stereo not drawn), for which the growth in test [1] is 56.7%; in [2], 75.2%; in [3], 95.2%; in [4], 43%; in test [5], 74.7%; in test [6], 73.4%. Besides, the growth in [7] is 79.9%; in test [8] it was 78.6%; in test [9] it was 79.9%; in [10], 61.9%; in [11] it was 93%; in test [12] it was 80.4%. The growth is 81.7% in [13]; 60.6% in [14]; 45.6% in [15]; 89.7% in [16]; 85.4% in [17].
In the case of `CC(=O)N1N=C(c2ccc(Cl)cc2)CC1c1sc(Cl)nc1Cl` (stereo not drawn), the growth is 87.5% in test [1]; 78% in test [2]; 96.9% in test [3]; 66.4% in test [4]; 83.2% in [5]; 59.1% in test [6]. Besides, the growth was 75.6% in [7]; 98.2% in test [8]; 80.7% in test [9]; 75.1% in test [10]; 89.9% in test [11]; 89.2% in test [12]. The growth in test [13] was 102%; in test [14], 85.9%; in test [15], 75.9%; in [16], 94.8%; in test [17], 93.5%.
With `COc1cc(-c2nc(-c3nnc(-c4ccc(F)c(Cl)c4)o3)c3ccccn23)cc(OC)c1OC`, the growth in test [1] was 35.3%; in [2] it was -28.2% (active); in test [3] it was 67.6%; in test [4], -40.4% (active); in [5] it was -4.85% (active); in test [6] it was 72.9%. Further, the growth in test [7] is 22.3%; in [8], 58.6%; in [9], 21%; in [10], 30.4%; in [11], 2.74% (active); in [12], 49.8%. Further, the growth is 58.7% in test [13]; 15.5% in test [14]; -31.5% (active) in [15]; 64.1% in [16]; 5.68% (active) in test [17].
With `O=C1NC(=O)c2ncccc21`, the growth in [1] was 99.3%; in [2], 100%; in test [3], 107%; in test [4], 113%; in test [5], 101%; in [6], 107%. Also, the growth was 113% in [7]; 124% in [8]; 106% in test [9]; 102% in test [10]; 91.1% in test [11]; 100% in test [12]. Moreover, the growth was 120% in test [13]; 95.5% in [14]; 102% in test [15]; 103% in [16]; 107% in test [17].
